# Screening data (PubChem)
# This is a sample that favours compounds with a hit; in the whole collection about 8% have one here.
# SW480 rereplic = DNA re-replication induction in SW480 cells; SW480 DNA re-replication, Hoechst DNA content imaging, 48 h; Potency, µM (top dose mostly 46.1 µM), most hits filed as activators; AID 624297; hit rate 1.8% among 340,000; further: nearly all actives have a fitted effect of over 55% in size
#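 Compounds, transferred as 23 nL by pin tool, were incubated with cells for 48 hr; DNA content per nucleus was then quantified by Hoechst staining and fluorescence plate imaging.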
# HT1080 IDH1KD tx = kills HT-1080 cells with IDH1 knockdown | HT-1080 IDH1 knockdown viability, ATP luminescence, 48 h | Potency, µM (series often up to 46.1 µM), actives largely listed as cytotoxic | hit rate 2% among 360,000 | AID 686971
#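 Using the IDH1-knockdown HT-1080 line run in the same batch and compound series as the NT line, viability after 48 h at 37 °C was determined by CellTiter-Glo luminescence and expressed as % activity.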
# KB-3-1 cytotox = KB-3-1 parental cell cytotoxicity; hit rate 1.4% among 400,000; KB-3-1 viability, CellTiter-Glo ATP luminescence, 72 h; Potency, µM (titrated, usually from 46.1 µM), actives largely listed as cytotoxic; further: nearly all actives have a fitted effect of over 60% in size
#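 Parental KB-3-1 viability, qHTS format: 72 h compound exposure, 37 °C; CellTiter-Glo; media-only wells and DMSO plates as controls; concentration-effect fits on corrected data.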
# KB-V1 cytotox = kills drug-selected multidrug resistant KB-V1 cells; KB-V1 MDR cells viability, CellTiter-Glo, 72 h; Potency, µM (highest dose often 46.1 µM), usual class: cytotoxic; hit rate 3.4% among 400,000; further: nearly all actives have a fitted effect of over 60% in size
#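 Readout: CellTiter-Glo luminescence, 10 min after addition. Cells: KB-V1 MDR subline, 72 h at 37 degrees C with compound. Analysis: corrected, normalized data fitted to concentration-effect curves.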
# MCF10A rerep = induces DNA re-replication in MCF 10a normal breast cells. MCF 10A DNA re-replication, Hoechst nuclear intensity, 48 h. Potency, µM (highest dose often 46.1 µM), most hits filed as activators. hit rate 2.9% among 350,000. AID 624296; further: nearly all actives have a fitted effect of over 50% in size
# HT1080NT lethal = kills 2HG-producing HT-1080-NT fibrosarcoma cells; hit rate 1.6% among 360,000; Potency, µM (series often up to 46.1 µM), actives largely listed as cytotoxic; HT-1080-NT fibrosarcoma viability, CellTiter-Glo ATP luminescence, 48 h;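 further: NT is the 2HG producing partner of a matched IDH1 knockdown line; nearly all actives have a fitted effect of over 55% in size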
#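 750 cells/well, RPMI + 5% FBS; 2 h settle, compound pin-transfer, 48 h at 37 degrees C. CellTiter-Glo 10 min RT, luminescence. Normalized to DMSO and media-only wells.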
# A number is an active result; - = inactive; ? = inconclusive; . = no result shown. The call rests on the fitted dose curve; in most records, active means well fitted curve in the direction sought with a large enough effect; inconclusive means small, poorly fitted or top-dose-only effect, or another doubt; inactive means no such curve, though single readings can be large; an effect the other way counts as inactive or inconclusive.
SMILES,SW480 rereplic,HT1080 IDH1KD tx,KB-3-1 cytotox,KB-V1 cytotox,MCF10A rerep,HT1080NT lethal
NC(=S)NN=Cc1nccc2ccccc12,2.91µM,?,?,-,?,4.11µM
CCOc1ccc(Nc2oc(-c3cccc(Cl)c3)nc2C#N)cc1,?,-,-,-,16µM,-
CSc1nc(SCC(=O)NCc2ccco2)c2c3c(sc2n1)COC(C)(C)C3,?,7.1µM,-,3.7µM,?,7.9µM
Cc1ccc(S(=O)(=O)N2CCCCC2CCNC(=O)C(=O)NCCc2ccco2)cc1 (stereo not drawn),6.5µM,18µM,5.2µM,6.5µM,3.7µM,10µM
COc1ccccc1N1CCN(c2ncnc3n[nH]c(Br)c23)CC1,.,18.4µM,?,?,.,?
O=c1[nH]c2ccccc2nc1/C=C/c1ccc(O)cc1,18µM,-,-,?,8.2µM,-
COC(=O)CNC(c1ccccc1Cl)c1cc(Br)ccc1NS(=O)(=O)c1ccc(C)cc1 (stereo not drawn),-,-,?,18µM,?,-
N#Cc1ccc(-c2ccc(OCC(=O)NCCc3ccccc3)cc2)cc1,-,-,-,5.2µM,-,-
COc1ccc(N(C)C(=O)c2ccc3nc(-c4ccccc4)c(-c4ccccc4)nc3c2)cc1,-,-,?,21µM,?,-
Cc1ccccc1OCC(=O)OCc1cc(=O)n2nc(C3CCCCC3)sc2n1,.,.,-,-,.,.
O=C1c2ccccc2C(=O)N1c1ccc(O)cc1,.,.,-,-,.,.
COc1ccccc1OCC(=O)Nc1cc(S(=O)(=O)N2CCCCC2)ccc1N1CCCCC1,-,-,-,-,?,-
COc1ccc(NC(=O)COc2cc(C)cc(C)c2)cc1S(=O)(=O)N1CCCCC1,5.8µM,?,?,18.4µM,20.6µM,?
O=C(N/N=C/c1ccccc1C(=O)O)c1ccc(COc2cccc3cccnc23)cc1,-,-,-,-,-,-
CCOC(=O)c1scc(-c2ccc(C)cc2)c1S(=O)(=O)Nc1cc(Cl)ccc1OC,.,.,-,-,.,.
Cc1cccc(NC(=O)CSCC(=O)Nc2ccccc2N2CCCC2)c1,-,-,-,?,-,-
CNC(=S)N(Cc1ccc(OC)cc1)C1CC(=O)N(c2ccc(Cl)cc2)C1=O (stereo not drawn),-,-,?,-,-,-
N#Cc1nc(-c2ccc(OCc3ccc(Cl)cc3)cc2)oc1N1CCCCC1,.,.,-,-,.,.
Cc1ccccc1-c1nnc(CN2CCN(c3cccc(C)c3C)CC2)o1,.,.,-,-,.,.
CCCn1nc(C(=O)N2CC(=O)Nc3ccccc32)c2ccccc2c1=O,15µM,?,8.2µM,21µM,15µM,?
CS(=O)(=O)N(CC(=O)N1CCN(c2ccc(F)cc2)CC1)c1cccc(Cl)c1,-,-,-,9.2µM,-,-
Cc1cc(/C=C(/C#N)c2nc3ccccc3[nH]2)c(C)n1-c1cccc([N+](=O)[O-])c1,-,-,?,?,-,-
Cc1ccccc1OCC(=O)Nc1ccc(N2CCN(C)CC2)c(Cl)c1,?,?,-,-,15µM,?
Cc1ccc(NC(=O)c2cc3cccc([N+](=O)[O-])c3[nH]2)cc1,-,-,-,-,-,-
Cc1cccc(/C=N\Nc2cn[nH]c(=O)c2Cl)c1,-,?,-,4.11µM,-,-
SMILES,SW480 rereplic,HT1080 IDH1KD tx,KB-3-1 cytotox,KB-V1 cytotox,MCF10A rerep,HT1080NT lethal
COc1cccc(C2(O)CCN(C(=O)c3cccs3)CC2)c1,-,-,-,-,-,-
O=C(N/N=C/c1cccs1)c1cc(-c2ccc3ccccc3c2)n[nH]1,?,?,-,?,?,?
O=C(Nc1cccc(Cl)c1)C1=Cc2cc(Cl)ccc2OC1,-,?,-,-,13µM,?
O=C(NN=C1CCCC1)c1[nH]c2ccc(Br)cc2c1-c1ccccc1,?,5.8µM,-,-,?,8.2µM
COc1ccc(C(=O)CC(Sc2ccccc2N)c2ccc(OC)cc2)cc1 (stereo not drawn),.,-,23µM,-,.,-
CN(C)c1ccc(CNC(=O)C2(C)Cc3c(-c4ccc(N(C)C)cc4)ccnc3O2)cc1 (stereo not drawn),.,?,?,-,.,?
CC1CCN(S(=O)(=O)N2CCC(C(=O)NCc3cccs3)CC2)CC1,-,-,-,18µM,-,-
O=C(CSc1nc2ccccc2c(=O)n1NC(=O)Cc1ccccc1)NCc1ccco1,-,-,-,18µM,-,-
Cc1ccc(NP(=O)(Nc2ccc(C)cc2)Nc2ccc(C)cc2)cc1,?,-,20.6µM,?,-,-
CCOC(=O)c1ccc(NS(=O)(=O)c2cc(Br)cc3c2N(C(C)=O)C(C)C3)cc1 (stereo not drawn),.,.,?,-,.,.
